Assay results from PubChem BioAssay AID1645875 (National Center for Advancing Translational Sciences (NCATS), 2021).
Results filed as inconclusive are left out. Values without a mark were called inactive. Activity calls are given as the source filed them. Calls follow the shape of the dose curve; as a rule, active = well fitted inhibition curve with a large enough effect; inconclusive = small, poorly fitted or top-dose-only effect; inactive = no such curve, though single readings can be large or run the other way. Where a SMILES comes first, the peptide text is derived from it. The star is where a group is joined. AFC = O=c1cc(C(F)(F)F)c2ccc(N*)cc2o1

These molecules were tested against N-terminal Xaa-Pro-Lys N-methyltransferase 1 (Homo sapiens) (UniProt Q9BV86) (assay: Orthogonal qHTS for Inhibitors of N-terminal methyltransferase 1 (NTMT1): ThioGlo Assay). Conditions: NTMT1 SAHH-coupled ThioGlo fluorescence, 30 min; series mostly up to 84.5 µM; activity, negative = inhibition: at the top concentration.
Source text: Assay Submitter (PI): Rong Huang Ph.D. Purdue University, West Lafayette, IN 47907 The N-terminal methytransferase 1 is the first methyltransferase that methylates protein alpha-N-amines and plays an important role in regulating cell mitosis, chromatin interactions and DNA repair. It is observed to be over-expressed in various cancer patient tissues like malignant melanoma and colorectal cancer tissues. Knockdown of NTMT1 in cancer cells causes cell mitotic defects and enhances sensitivity to DNA damaging chemotherapeutics. […] These critical cellular processes in which NTMT1 is implicated, coupled with emerging links to cellular dysfunction, strengthen the inference that NTMT1 is a compelling novel anticancer target. Progress have been made in understanding the molecular properties of NTMT1 and the biological consequences of protein alpha-N-terminal methylation, but there are no specific small molecule probes available for NTMT1 to fully characterize its MTase activity. To address this unmet need, a panel of assay is created and established to enable quantitative high-throughput screening (qHTS) for novel, potent, and selective small molecule NTMT1 inhibitors. Two orthogonal qHTS that use different reagents (ThioGlo vs. MTaseGlo) are developed for primary robotic screening against the NCATS chemical library of more than 400,000 small molecules. Identified inhibitors are reacquired, validated, and further characterized. […] Early Translation Branch (ETB) National Center for Advancing Translational Sciences (NCATS) National Institute of Health (NIH)
Materials: NTMT1 enzyme, substrate SPKRIA, control peptide RCC1-6 is provided by the Huang laboratory. MTaseGlo Assay: PROTOCOL TABLE; SEQUENCE No. (e.g., 1, 2, 3, etc.); […] (e.g., Cells, Incubation, Reagent, etc.); VALUE; DESCRIPTION 1; Enzyme; 3 uL; Dispense enzyme mixture (final concentrations of 125 nM NTMT1) into Greiner 1536-well black / solid bottom assay plate (Greiner Bio One, Monroe, NC). 2; Compounds; 23 nL; Compounds (at various concentration) and 1uM final concentration of RCC1-6 (SPKRIA) control were transferred via a Kalypsys Pin Tool (Wako USA) equipped with a 1536-slotted pin array (Wako Automation, Richmond, VA). 3; Incubation; 1 min; Incubate at room temperature. 4; Substrate; 1 uL; Dispense 1 uL of substrate solution (100uM SAM, 10uM SAHH, 15uM ThioGlo3 final concentration) was added to the wells bringing the final assay volume to 4uL. The assay plate was covered with metal lids. 5; Detection; Fluorescence; Initial fluorescence readout (background signal) was detected using the ViewLux microplate imager with an excitation filter of 340 nm and 450 nm emission filter. 6; Incubation; 30 min; Assay plates were incubation at room temperature in the dark. 7; Detection; Fluorescence; Final fluorescence readout was detected using the ViewLux microplate imager with an excitation filter of 340 nm and 450 nm emission filter. The data was normalized to the background fluorescence.

Sequence of N-terminal Xaa-Pro-Lys N-methyltransferase 1 (Homo sapiens) (Q9BV86 whole entry, looked up): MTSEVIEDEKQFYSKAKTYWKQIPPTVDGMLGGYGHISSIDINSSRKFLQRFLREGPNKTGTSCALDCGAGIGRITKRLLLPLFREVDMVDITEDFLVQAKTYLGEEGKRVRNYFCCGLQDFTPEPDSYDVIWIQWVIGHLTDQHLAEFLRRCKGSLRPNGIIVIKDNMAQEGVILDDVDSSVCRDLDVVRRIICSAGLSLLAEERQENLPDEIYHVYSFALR

| Structure (SMILES) | Potency | activity, negative = inhibition |
| --- | --- | --- |
| O=C1NC(=O)/C(=C/c2ccc(-c3ccc(F)cc3O)o2)S1 | 30.8 µM (active) |  |
| COc1cc(CCc2ccc(OCC=C(C)C)cc2)cc(OC)c1OC |  | -15% |
| COc1cc(N2CCC(O)CC2)ccc1Nc1nc(Nc2ccccc2S(=O)(=O)C(C)C)c2[nH]cnc2n1 | 19.7 µM (active) |  |
| Cc1cc2c(c(=O)[nH]1)OC(C(O)CC(C)C)O2 (stereo not given) | 19.7 µM (active) |  |
| O=C([C@@H]1CCCN(c2ccc3[nH]c(C4(n5cc(Cl)cn5)CC4)nc3n2)C1)N1CCCC1 | 22.1 µM (active) |  |
| O=C(Nc1ccc(S(=O)(=O)C(F)(F)F)cc1)C1=CCN(c2ncccc2C(F)(F)F)CC1 |  | 49.9% [at 114 µM] |
| Clc1ccc(Nc2nnc(Cc3ccncc3)c3ccccc23)cc1 | 62.2 µM (active) |  |
| COc1ccc2cc3c(NC(=O)c4ccco4)nn(C)c3nc2c1 | 49.4 µM (active) |  |
| COc1cc2c(NC3CCN(C)CC3)nc(N3CCCN(C)CC3)nc2cc1OCCCCCN | 30.8 µM (active) |  |
| CNCCCOc1cc2nc(N3CCCN(C)CC3)nc(NC3CCN(C)CC3)c2cc1OC | 43.5 µM (active) |  |
| OCc1ccc(-c2ccc(-c3ccc(CO)s3)o2)s1 | 19.2 µM (active) |  |
| CCOc1ccc(Nc2nc(-c3c(C)nc4ccccn34)cs2)cc1 | 3.12 µM (active) |  |
| COc1cc2c(NC3CCN(CC4CCCCC4)CC3)nc(N3CCCN(C)CC3)nc2cc1OCCOCCN(C)C |  | 299% |
| COc1ccc(C2=Nn3c(nnc3-c3ccccc3F)SC2)cc1OC1CCCC1 |  | -26.7% |
| NC(=O)c1cccc(-c2cc(OC(=O)NC3CCCCC3)ccc2O)c1 |  | -7.27% [at 114 µM] |
| Cc1cnc(Nc2ccc(F)cc2Cl)nc1-c1c[nH]c(C(=O)NC(CO)c2cccc(Cl)c2)c1 (stereo not given) | 6.22 µM (active) |  |
| N#Cc1ccc(Nc2nc(-c3ccc(O)cc3O)cs2)cc1C(F)(F)F | 49.4 µM (active) |  |
| OCCn1cc(-c2cnc3nnn(Cc4ccc5ncccc5c4)c3n2)cn1 | 17.5 µM (active) |  |
| CC[N+](CC)(CC)CCOc1cccc(OCC[N+](CC)(CC)CC)c1OCC[N+](CC)(CC)CC | 0.614 µM (active) |  |
| O=C(Nc1ccccc1)c1ccc(Nc2nnc(-c3ccc(O)cc3)c3ccccc23)cc1 | 27.8 µM (active) |  |

| Structure (SMILES) | Potency | activity, negative = inhibition |
| --- | --- | --- |
| COc1c/c(=C2\C=c3ccccc3=N2)[nH]/c1=C/c1[nH]c(C)cc1C | 24.8 µM (active) |  |
| COc1cc2c(NC3CCN(C4CCCCC4)CC3)nc(N3CCCN(C)CC3)nc2cc1OCCCN1CCCCC1 | 43.5 µM (active) |  |
| COc1cccc(C2=Nn3c(nnc3-c3ccccc3C)SC2)c1 | 27.4 µM (active) |  |
| Cc1cccc(/C=C/c2ccccc2)n1 |  | -27% |
| C[N+]1(C)CCC(OC(=O)C(c2ccccc2)c2ccccc2)CC1 | 2.74 µM (active) |  |
| COc1cc2nc(N3CCCC3)nc(NC3CC3)c2cc1OC |  | -17% |
| c1cc(CN2CCCCC2)cc(OCCCNc2nc3ccccc3s2)c1 |  | -14.1% |
| C=Cc1c(C)c2cc3[nH]c(cc4nc(cc5nc(cc1[nH]2)C(C)=C5CCC(=O)O)C(CCC(=O)O)=C4C)c(C)c3C=C | 15.4 µM (active) |  |
| Cc1ccc(S(=O)(=O)Nc2cnccc2C(=O)Nc2nc(-c3cccc(C)c3)cs2)cc1 |  | -29.8% |
| COc1cc2c(NC3CCN(C(C)C)CC3)nc(N3CCCCCC3)nc2cc1OCCCN1CCCC1 | 38.8 µM (active) |  |
| O=S(=O)(Cc1ccccc1)Nc1ccc(-c2ccc3c(cnn3-c3ccc(F)cc3)c2)c(C(F)(F)F)c1 |  | -18.7% [at 114 µM] |
| COc1cc2c(NC3CCN(C(C)C)CC3)nc(N3CCCCC3)nc2cc1OCCOCCN(C)C | 34.5 µM (active) |  |
| COc1cccc(C(=O)NCCNc2nc3cc(C)cc(C)c3cc2C#N)c1 | 44.1 µM (active) |  |
| Fc1cc(-c2cccc3ncc(-c4cnn(C5CCNCC5)c4)nc23)cc(F)c1CN1CCOCC1 | 34.5 µM (active) |  |
| O=C(O)c1ccc(Cc2c(-c3cccc(-c4ccccc4)c3)[nH]n(-c3nc(C(=O)O)cs3)c2=O)cc1 |  | -6.37% |
| COc1cc2c(NC3CCN(C(C)C)CC3)nc(N3CCCCC3)nc2cc1OCCCN1CCCCC1 |  | 5.1% |
| CC(=O)N[C@@H](CC(C)C)C(=O)N[C@@H](CCC(=O)O)C(=O)N[C@@H](CCC(=O)O)C(=O)N[C@@H](CC(=O)O)C(=O)Nc1ccc2c(C(F)(F)F)cc(=O)oc2c1 (Ac-LEED-{AFC}) | 44.1 µM (active) |  |
| CC[C@@H](C)Nc1cc(C(=O)NC2CC3CC[C@@H](C2)N3c2ccc(C(=O)C3CC3)cn2)c(C)cc1C(N)=O (stereo not given in full) | 35 µM (active) |  |
| CC(C)c1cc2c(c(O)c1O)[C@@]13CCCC(C)(C)[C@@H]1[C@H](OC3=O)C2=O | 9.67 µM (active) |  |
| COc1cc2c(NC3CCN(C(C)C)CC3)nc(N3CCCN(CC4CCCCC4)CC3)nc2cc1OCCCN1CCCCC1 |  | 198% |
